According to PubChem BioAssay AID1159580 (chemical genetic matrix, 2015):
In all, about 5,500 compounds went through this assay and about 2,000 (36%) were called active. Roughly 18% stayed inconclusive and do not appear here. Cut-off read from the data, not from the text of the source: active = normalized growth mostly below about 0.91 (no sharp cut-off); inconclusive = no clear call, values can overlap the other calls; inactive = mostly above about 0.92. The list shows a part of the results.

Experiment: chemical genetic growth profiling, strain panel (AID 1159580);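 note: tested at 20 µM; growth read once vehicle control cultures reached saturation at 30 °C; 1 = growth at the plate median or of vehicle wells; lower values mean less growth of the strain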
Conditions: S. cerevisiae deletion strains, growth OD

Measured: normalized growth

O=c1cc(-c2ccc(O)cc2)oc2ccc(O)cc12
inactive: locus YAL021C, strain ccr4, stronger effect = lower value 0.99 | locus YAL026C, strain drs2, stronger effect = lower value 0.956 | locus YAL030W, strain snc1, stronger effect = lower value 0.972 | locus YBL061C, strain skt5, stronger effect = lower value 0.964 | locus YBR009C, strain hhf1, stronger effect = lower value 0.936 | locus YBR023C, strain chs3, stronger effect = lower value 0.987 | locus YBR171W, strain sec66, stronger effect = lower value 0.981 | locus YBR231C, strain swc5, stronger effect = lower value 0.979 | locus YBR279W, strain paf1, stronger effect = lower value 0.978 | locus YCL011C, strain gbp2, stronger effect = lower value 0.949 | locus YCL016C, strain dcc1, stronger effect = lower value 0.981 | locus YCL061C, strain MRC1, stronger effect = lower value 0.987 | locus YCL069W, strain vba3, stronger effect = lower value 0.98 | locus YCR088W, strain abp1, stronger effect = lower value 0.977 | locus YDL005C, strain med2, stronger effect = lower value 0.969 | locus YDL040C, strain nat1, stronger effect = lower value 0.985 | locus YDR001C, strain nth1, stronger effect = lower value 0.97 | locus YDR069C, strain doa4, stronger effect = lower value 0.922 | locus YDR137W, strain rgp1, stronger effect = lower value 0.96 | locus YDR159W, strain sac3, stronger effect = lower value 0.954 | locus YDR195W, strain ref2 0.943 | locus YDR297W, strain sur2, stronger effect = lower value 0.958 | locus YDR334W, strain swr1, stronger effect = lower value 0.976 | locus YDR335W, strain msn5, stronger effect = lower value 0.979 | locus YDR392W, strain spt3, stronger effect = lower value 0.935 | locus YEL003W, strain gim4, stronger effect = lower value 0.97 | locus YEL037C, strain rad23, stronger effect = lower value 0.971 | locus YEL061C, strain CIN8 (second series), stronger effect = lower value 0.952 | locus YER015W, strain faa2, stronger effect = lower value 0.997 | locus YER016W, strain bim1, stronger effect = lower value 0.983 | locus YER111C, strain swi4, stronger effect = lower value 0.973 | locus YER155C, strain BEM2 (second series), stronger effect = lower value 0.963 | locus YFR010W, strain ubp6, stronger effect = lower value 0.938 | locus YGL167C, strain pmr1, stronger effect = lower value 0.949 | locus YGL173C, strain kem1, stronger effect = lower value 0.961 | locus YGL227W, strain vid30, stronger effect = lower value 0.96 | locus YGL240W, strain doc1, stronger effect = lower value 0.964 | locus YGL253W, strain hxk2, stronger effect = lower value 0.992 | locus YHR013C, strain ard1, stronger effect = lower value 0.938 | locus YHR027C, strain rpn1, stronger effect = lower value 0.962 | locus YHR030C, strain SLT2, stronger effect = lower value 0.989 | locus YHR079C, strain IRE1, stronger effect = lower value 0.992 | locus YHR142W, strain chs7, stronger effect = lower value 0.976 | locus YJL092W, strain hpr5, stronger effect = lower value 0.984 | locus YJL095W, strain BCK1 (second series), stronger effect = lower value 0.978 | locus YJL095W, strain BCK1, stronger effect = lower value 1 | locus YJL115W, strain asf1, stronger effect = lower value 0.978 | locus YJL129C, strain trk1, stronger effect = lower value 0.942 | locus YJL154C, strain vps35, stronger effect = lower value 0.991 | locus YJL164C, strain tpk1, stronger effect = lower value 0.958 | locus YJL166W, strain qcr8, stronger effect = lower value 0.977 | locus YJL187C, strain SWE1, stronger effect = lower value 0.973 | locus YJR066W, strain TOR1, stronger effect = lower value 0.933 | locus YKL160W, strain elf1, stronger effect = lower value 0.987 | locus YKR026C, strain gcn3, stronger effect = lower value 0.963 | locus YKR091W, strain srl3, stronger effect = lower value 0.984 | locus YLL001W, strain dnm1, stronger effect = lower value 0.964 | locus YLL026W, stronger effect = lower value 0.986 | locus YLL041C, strain sdh2, stronger effect = lower value 0.995 | locus YLR027C, strain aat2, stronger effect = lower value 0.971 | locus YLR113W, strain HOG1, stronger effect = lower value 0.951 | locus YLR221C, strain rsa3, stronger effect = lower value 0.988 | locus YLR258W, strain gsy2, stronger effect = lower value 0.977 | locus YLR262C, strain YPT6 (second series), stronger effect = lower value 0.959 | locus YLR320W, strain mms22, stronger effect = lower value 0.964 | locus YLR342W, strain FKS1, stronger effect = lower value 0.97 | locus YLR357W, strain rsc2, stronger effect = lower value 0.982 | locus YLR370C, strain arc18, stronger effect = lower value 0.947 | locus YLR384C, strain iki3, stronger effect = lower value 0.969 | locus YML120C, strain ndi1, stronger effect = lower value 0.956 | locus YMR058W, strain fet3, stronger effect = lower value 0.961 | locus YMR125W, strain sto1, stronger effect = lower value 0.947 | locus YMR129W, stronger effect = lower value 0.973 | locus YMR205C, strain PFK2, stronger effect = lower value 0.946 | locus YMR231W, strain pep5, stronger effect = lower value 0.974 | locus YNL071W, strain lat1, stronger effect = lower value 0.984 | locus YNL183C, strain NPR1, stronger effect = lower value 0.932 | locus YNL209W, strain ssb2, stronger effect = lower value 0.975 | locus YNL248C, strain rpa49, stronger effect = lower value 0.988 | locus YNL322C, strain KRE1 (second series), stronger effect = lower value 0.97 | locus YNR049C, strain mso1, stronger effect = lower value 0.989 | locus YOR001W, strain rrp6, stronger effect = lower value 0.991 | locus YOR070C, strain gyp1, stronger effect = lower value 0.988 | locus YOR080W, strain dia2, stronger effect = lower value 0.967 | locus YOR083W, strain WHI5, stronger effect = lower value 0.918 | locus YOR106W, strain vam3, stronger effect = lower value 0.974 | locus YOR231W, strain MKK1, stronger effect = lower value 0.968 | locus YOR265W, strain rbl2, stronger effect = lower value 0.961 | locus YOR270C, strain vph1, stronger effect = lower value 0.919 | locus YOR290C, strain snf2, stronger effect = lower value 0.943 | locus YPL051W, strain arl3, stronger effect = lower value 0.971 | locus YPL078C, strain atp4, stronger effect = lower value 0.987 | locus YPL106C, strain sse1, stronger effect = lower value 0.888 | locus YPL240C, strain hsp82, stronger effect = lower value 0.981 | locus YPL256C, strain CLN2, stronger effect = lower value 0.973
